The structures appear in SMILES notation. About 3,900 (1.3%) of roughly 310,000 compounds were called active. The sample holds actives, similar compounds and a random draw of the others, so the mix is not that of the screen.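 How the source made its calls: active means compounds whose thallium flux B-score, printed positive for inhibition, exceeds three library SD while starting fluorescence stays within three; inactive means the rest.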

Potassium voltage-gated channel subfamily KQT member 1 (Homo sapiens), sequence (P51787 whole entry, looked up): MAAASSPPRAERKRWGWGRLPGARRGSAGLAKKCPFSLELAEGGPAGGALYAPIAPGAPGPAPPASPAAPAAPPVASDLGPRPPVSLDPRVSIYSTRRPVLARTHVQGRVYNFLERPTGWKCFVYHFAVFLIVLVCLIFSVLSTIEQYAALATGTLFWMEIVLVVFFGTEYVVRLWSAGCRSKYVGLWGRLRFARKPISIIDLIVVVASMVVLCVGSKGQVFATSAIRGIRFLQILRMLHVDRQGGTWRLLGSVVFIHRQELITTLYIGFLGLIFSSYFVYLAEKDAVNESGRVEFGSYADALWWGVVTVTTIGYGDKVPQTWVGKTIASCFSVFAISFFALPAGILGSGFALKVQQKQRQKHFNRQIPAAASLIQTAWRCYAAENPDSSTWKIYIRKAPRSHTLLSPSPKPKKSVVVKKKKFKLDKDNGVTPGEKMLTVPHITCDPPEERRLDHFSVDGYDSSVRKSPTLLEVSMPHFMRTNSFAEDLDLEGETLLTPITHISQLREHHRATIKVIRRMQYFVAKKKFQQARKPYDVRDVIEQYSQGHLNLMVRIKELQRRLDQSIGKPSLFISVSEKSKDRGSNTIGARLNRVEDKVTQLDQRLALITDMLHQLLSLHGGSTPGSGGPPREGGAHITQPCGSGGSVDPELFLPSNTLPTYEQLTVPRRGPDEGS

This experiment has as its target Potassium voltage-gated channel subfamily KQT member 1 (Homo sapiens) (UniProt P51787). Put plainly: KCNQ1 potassium current blockers – cell-based, thallium flux, high-throughput, primary screen (AID 2642).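 Further: channel opened by potassium depolarization with thallium stimulus after 20 min compound exposure.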 As to conditions: CHO-K1 KCNQ1, FluxOR thallium flux fluorescence, at 10 µM; stronger effect = higher value.
Regarding `Cc1ccc(NS(=O)(=O)c2ccc(C(C)(C)C)cc2)cn1`, the B-score result is “inactive”. On to `Cc1ccc(OCC(=O)Nc2ccccc2C(=O)NC2CC2)cc1C`, for which the B-score entry was “inactive”. As for `Cc1cccc(NC(=O)c2ccc3c(=O)n(CC4CCCO4)c(=S)[nH]c3c2)c1` (stereo unspecified), the B-score entry was “inactive”. Turning to `Cc1sc(NC(=O)c2ccc3ncsc3c2)c(C(N)=O)c1C`, the B-score result was “inactive”. Regarding `Cc1ccc(S(=O)(=O)NC(=O)Nc2nc(-c3ccc(F)c(F)c3)cs2)cc1`, the B-score entry is “inactive”. Turning to `COc1ccc2[nH]c3c(=O)n(Cc4ccco4)cnc3c2c1`, the B-score result was “inactive”. As for `Cc1ccc(-c2csc(NC(=O)C3=COCCO3)n2)cc1C`, the figure is 12 (active).

With `COc1ccc(S(=O)(=O)N2CCN(C)CC2)c(C)c1`, the B-score result is “inactive”.

In the case of `O=C(N/N=C/c1cc([N+](=O)[O-])ccc1O)/C(=C\c1cccs1)NC(=O)c1ccccc1`, the B-score entry was “inactive”. The entry for `Cc1cccc(NC(=O)NC(=S)NC(=O)c2ccccc2)c1` is “inactive”. As for `CC(=O)N(C1=C(Cl)C(=O)c2ccccc2C1=O)c1ccc(C(=O)O)cc1`, the figure is 17 (active). Regarding `CCN=C1S/C(=C\c2cc(Br)ccc2OCC(=O)OCC)C(=O)N1CC`, the B-score result is “inactive”. As for `CC(NC(=O)c1cc(=O)[nH]c2ccccc12)c1ccc(F)cc1F` (stereo unspecified), the entry is “inactive”.

Regarding `O=C(NCc1ccncc1)NC12CC3CC(CC(C3)C1)C2`, the B-score entry is “inactive”. The entry for `COc1ccc(-c2cc(C(F)(F)F)nc(NCc3cccnc3)n2)cc1` is “inactive”. With `Cc1ccc(Cl)cc1NC(=O)COC(=O)CC(C)(C)C`, the B-score entry was “inactive”. For the compound `COc1ccc(/C=C(\NC(=O)c2ccc(OCC(C)C)cc2)C(=O)OCc2ccco2)cc1`, the B-score entry is “inactive”. Regarding `NC1=NC2(CCCCC2)N(c2ccc(F)cc2F)C(N)=N1`, the B-score result was “inactive”. Turning to `COc1cc(NC(=S)NCc2ccco2)c(OC)cc1Cl`, the B-score entry is “inactive”. For `CCOC(=O)C1CCc2nc3ccccc3c(=O)n21` (stereo unspecified), the B-score entry is “inactive”. As for `Clc1cccc(-c2nc(NCC3CCCO3)c3ccccc3n2)c1` (stereo unspecified), the figure is 6 (active); as for `O=C(c1c(F)cccc1F)N1CCN(c2ncc(Br)cn2)CC1`, “inactive”. As to `CC(=O)N1CCCc2cc(S(=O)(=O)N3CCCC(C(=O)N4CCN(c5cccc(Cl)c5)CC4)C3)ccc21` (stereo unspecified), the B-score is 8 (active). For the compound `c1ccc(-c2nnc(N3CCOCC3)c3ccccc23)cc1`, the B-score entry was “inactive”. In the case of `C=C(C)C(=O)Nc1cccc(C(C)=O)c1`, the B-score entry is “inactive”. On to `CCC(=O)OCc1c(C(F)(F)F)nn(C)c1Oc1cccc(C(F)(F)F)c1`, for which the B-score result is “inactive”. As for `CCSc1nsc(NC(=O)Nc2cccc(C(C)=O)c2)n1`, the figure is 10 (active); as for `CCCOc1ccc(C(=O)CCC(=O)OC(C)C(=O)Nc2ccc(NC(C)=O)cc2)cc1` (stereo unspecified), “inactive”; as for `CNc1nc2c(C)cccn2c(=O)c1C=Nc1ccc(OC)cc1`, “inactive”. Consider `COc1cc(NC(=O)c2ccccc2NS(=O)(=O)c2ccc(Cl)s2)cc(OC)c1`, for which the B-score is 8 (active). Regarding `O=C(Nc1cccnc1)c1cc2cc(Br)ccc2oc1=O`, the B-score entry is “inactive”. Take `CCCCOc1ccc(C(=O)NN2CCN(C)CC2)cc1`: the B-score result is “inactive”.

Regarding `O=S(=O)(c1ccccc1)c1nc(Cc2ccccc2)oc1N1CCOCC1`, the B-score result was “inactive”. As to `CCOC(=O)c1c(NC(=O)CSc2cn(CC)c3ccccc23)sc2c1CCC2`, the B-score result is “inactive”.

Take `Cc1cccc(CNS(=O)(=O)c2ccc(-c3cnc(C4CC4)o3)cc2)c1`: the B-score entry was “inactive”. As for `O=C(Nc1ccccc1)Nc1ccccc1C(=O)NCc1ccco1`, the entry is “inactive”; as for `N#Cc1c(Cl)nc(-c2cccnc2)nc1-c1ccccc1`, “inactive”; as for `CCc1ccc(-c2nn(-c3ccccc3)cc2CSC(=N)N)cc1`, 14 (active).

Turning to `CC1CCC(N2CC(=O)N(Cc3ccc4c(c3)OCO4)C(c3ccc(F)cc3)C2=O)CC1` (stereo unspecified), the B-score is 6 (active). For `O=C(O)CCCCCCCCCC[n+]1ccccc1`, the B-score result was “inactive”. In the case of `O=C(Nc1ncc([N+](=O)[O-])s1)C1COc2ccccc2O1` (stereo unspecified), the B-score entry was “inactive”. On to `Cc1ccc(N(CC(=O)Nc2cccc(N(C)S(C)(=O)=O)c2)S(C)(=O)=O)cc1`, for which the B-score entry was “inactive”. Consider `COc1ccc(CC(=O)OC(C)C(=O)Nc2ccc(S(N)(=O)=O)cc2)cc1` (stereo unspecified), for which the B-score entry was “inactive”. Regarding `CCc1nnc(NC(=O)CSc2nnc(Cc3ccccc3)n2-c2ccc(OC)cc2)s1`, the B-score is 11 (active). In the case of `CCc1cc(=O)oc2cc(C)cc(OCC(=O)N3CCC[C@@H]3C(=O)O)c12`, the B-score result is “inactive”. As for `CCOC(=O)C1CCN(c2ncnc3c2c(-c2ccccc2)cn3-c2ccc(C)cc2)CC1`, the B-score entry was “inactive”. With `CC(C)NS(=O)(=O)c1ccc(NC(=O)C2CCCCC2)cc1`, the B-score entry is “inactive”. As to `O=C(Nn1c(-c2ccccc2)nc2ccccc2c1=O)c1ccc([N+](=O)[O-])cc1`, the B-score result was “inactive”. `COc1cc(OC)cc(C(=O)NC(=S)N2CCN(c3ccc(C(F)(F)F)cc3[N+](=O)[O-])CC2)c1`: the B-score result was “inactive”.

In the case of `Cc1cc(C(=O)CCC(=O)NNC(=O)c2ccccc2O)c(C)s1`, the B-score is 6 (active). With `COC(=O)c1ccccc1NC(=S)NC(=O)c1ccccc1F`, the B-score entry is “inactive”. As for `O=c1cc(O)nc(SCc2ccccc2Cl)[nH]1`, the B-score result was “inactive”. Take `CC1CCN(C(=S)NC(=O)c2ccccc2Br)CC1`: the B-score entry was “inactive”. For `COc1ccccc1C(=O)NCCC(=O)NC(C)CCc1ccccc1` (stereo unspecified), the B-score result is “inactive”. On to `CC(=O)Nc1ccc(S(=O)(=O)Nc2ccc(-c3ccc4nnc(C)n4n3)cc2)cc1`, for which the B-score result is “inactive”. Consider `COc1cc(C(C(=O)NC2CCCC2)N(Cc2ccccc2)C(=O)c2snc(C(N)=O)c2N)ccc1O` (stereo unspecified), for which the B-score entry was “inactive”. As for `CCc1ccc(NC(=O)CCNS(=O)(=O)c2cccs2)cc1`, the entry is “inactive”. Regarding `Cc1cccc(Nc2ccccc2C(=O)NCc2ccco2)c1C`, the B-score is 9 (active). `O=C(Nc1ccc2ccccc2c1)Nc1ccc2snnc2c1`: the B-score was 8 (active).

In the case of `CC(c1nnc(SCC(=O)Nc2sccc2C#N)n1-c1ccc(Cl)cc1)N(C)C` (stereo unspecified), the B-score result was “inactive”. The entry for `CCc1noc(C)c1C(=O)Nc1nc2ccc(OC)cc2s1` is “inactive”.

In the case of `COC(=O)c1ccc(/C=C2/C(=O)Oc3ccccc32)cc1`, the B-score result was “inactive”. Regarding `C=CCn1c(SCc2ccc(C(=O)NCCO)cc2)nc2ccccc2c1=O`, the B-score result is “inactive”.

Consider `COc1ccccc1NC(=O)/C=C/C(N)=O`, for which the B-score entry was “inactive”. Take `COc1ccc(C2CC(=O)n3c(nc4ccccc43)S2)cc1OC` (stereo unspecified): the B-score result is “inactive”. The entry for `O=C(Cn1nnc2ccccc2c1=O)Nc1cc(C(F)(F)F)ccc1N1CCOCC1` is “inactive”. With `Cc1ccc2nc(C)c3c(c2c1)N(c1ccccc1)CC3`, the B-score was 7 (active).

For `Cc1ccccc1C(=O)NCC(c1ccco1)N1CCc2ccccc21` (stereo unspecified), the B-score entry is “inactive”. Consider `Cc1cc(/C=C2/C(=N)N3C(=NC2=O)SN=C3S(C)(=O)=O)c(C)n1-c1ccccc1`, for which the B-score entry is “inactive”.

Turning to `Cc1c(Cl)cccc1NC(=O)[C@@]1(CC(=O)O)CC(/C=C/c2ccccc2)=NO1`, the B-score result was “inactive”. Take `CCN(CC(=O)Nc1c(F)cccc1F)C(=O)c1ccc(Sc2nncn2C)c([N+](=O)[O-])c1`: the B-score result is “inactive”. With `CCc1ccccc1NC(=O)c1ccc2snnc2c1`, the B-score entry is “inactive”. As for `C/C(=N\NC(=S)NC1CCCCC1)c1ccc(C)o1`, the B-score entry is “inactive”. Consider `O=C(O)c1ccc2c(=O)n3c(nc2c1)/C(=C/c1ccc(Cl)c([N+](=O)[O-])c1)CC3`, for which the B-score entry is “inactive”. As to `Cc1ccc2c(c1)N(CCCC(=O)NCc1cccnc1)C(=O)CO2`, the B-score result was “inactive”.

As to `COc1cc(/C=C2\CCCc3c2nc2ccccc2c3C(=O)O)cc(Cl)c1O`, the B-score result was “inactive”. As for `FC(F)(F)c1cc(-c2ccco2)nc(NCc2ccc(Cl)cc2)n1`, the figure is 11 (active). With `S=C(Nc1cccc(Cl)c1)Nc1ccc2cn[nH]c2c1`, the B-score result is “inactive”. `Cc1nnc(-c2ccc(Oc3ccc(C)c(C)c3)c([N+](=O)[O-])c2)o1`: the B-score result is “inactive”.

With `N#C/C(=C/c1ccc(N2CCCCC2)o1)C(=O)NCCc1c[nH]c2ccccc12`, the B-score is 7 (active). As to `Cc1ccccc1OCC(=O)Nc1ccc(S(=O)(=O)N2CCOCC2)cc1`, the B-score entry was “inactive”. On to `CCOC(=O)COn1c(=O)c(-c2ccc(OCC)cc2)[n+]([O-])c2ccccc21`, for which the B-score result was “inactive”. As for `CCc1nnc(NC(=O)CCCSc2nc3ccccc3[nH]2)s1`, the entry is “inactive”; as for `CC(C)CCNC(=O)Cn1c(=O)oc2cc(S(=O)(=O)N3CC(C)CC(C)C3)ccc21` (stereo unspecified), “inactive”; as for `Cc1c(CN2CC[C@@H](N3CCN(c4ccccn4)CC3)[C@H](O)C2)[nH]c2ccc(F)cc12`, “inactive”.

Regarding `COc1ccc(CCNCC(O)Cn2ccc3ccccc32)cc1OC` (stereo unspecified), the B-score result was “inactive”. Regarding `CCOC(=O)C1=C(C)Nc2sc(C(=O)c3ccc(Br)cc3)c(N)c2C1c1ccc(C(=O)OC)cc1` (stereo unspecified), the B-score is 8 (active). The entry for `Cc1cc(C(=O)NC2CCCc3c2cnn3-c2cccc(C)c2C)c(C)o1` (stereo unspecified) is “inactive”; for `COc1ccc(N2CC(C(=O)N[C@@H](C)C(=O)N3CCCCC3)CC2=O)cc1` (stereo partly specified) it is “inactive”.

As to `CCOC(=O)c1cnc2c(c(C)nn2CC)c1Cl`, the B-score result was “inactive”. With `CCn1c(SCCC(C)C)nnc1-c1c[nH]c2ccccc12`, the B-score was 6 (active).

Turning to `O=C(CC(NCCN1CCOCC1)C(=O)O)Nc1cccc(Cl)c1` (stereo unspecified), the B-score result was “inactive”. Regarding `CC(NC(=O)Cn1cc(C(F)(F)F)cc(Cl)c1=O)c1ccccc1` (stereo unspecified), the B-score result was “inactive”. For the compound `CC(C)OC(=O)C(C#N)c1nc2ccccc2nc1N1CCN(Cc2ccccc2)CC1` (stereo unspecified), the B-score was 7 (active).

`CCOC(=O)N1CCN(CCC(=O)Nc2ccccc2)CC1`: the B-score result is “inactive”. For `Cc1cn(C)c(=O)n(C)c1=O`, the B-score entry was “inactive”. As for `Oc1ccc2ccc3cccc[n+]3c2c1`, the figure is 30 (active); as for `CCS(=O)(=O)C1=NSC2=NC(=O)/C(=C\c3ccc(OS(=O)(=O)c4ccccc4)cc3)C(=N)N21`, “inactive”; as for `COc1ccc(CN(C)C(C)C(=O)NC2CCCc3ccccc32)cc1` (stereo unspecified), “inactive”. On to `CCNS(=O)(=O)c1ccc(NC(=O)Nc2cccc(C(F)(F)F)c2)cc1`, for which the B-score entry was “inactive”. Regarding `O=C(CSc1ncn[nH]1)N/N=C/c1ccc(F)cc1`, the B-score entry is “inactive”.

On to `O=C(CS(=O)(=O)c1cn(Cc2ccc(Cl)cc2)c2ccccc12)N1CCOCC1`, for which the B-score entry is “inactive”.

`Cc1ccccc1OCC(=O)Nc1ccc(N2CCN(C(=O)C(C)C)CC2)c(Cl)c1`: the B-score is 6 (active).

In the case of `Cc1cc(C)cc(OCC(=O)Nc2ccc(S(=O)(=O)Nc3ccccn3)cc2)c1`, the B-score entry was “inactive”. For the compound `CSc1nccc(NC(=O)c2ccc(C(C)(C)C)cc2)n1`, the B-score is 7 (active).

In the case of `Clc1ccc2nc(CSc3ccccc3)cn2c1`, the B-score entry was “inactive”.

For the origin of these results see PubChem BioAssay AID2642 (Johns Hopkins Ion Channel Center, 2010).
